This passage reports Inhibition results from ChEMBL document CHEMBL4513156, “CO-ADD screening of NCPRI (Romania) compounds”.

One assay deals with Klebsiella pneumoniae. Conditions: Concentration 32 ug.mL-1; ASSAY_TEST Inhibition of Bacterial Growth; detection method Absorption (OD600); MEDIA CAMHB; plate type 384well; NBS; CORNING #3640; time 18 hr.
The test system of the next assay is Candida albicans. Conditions: 32 ug/mL.
A further assay has as its system Cryptococcus neoformans. Conditions: Concentration 32 ug.mL-1; ASSAY_TEST Inhibition of Fungal Growth; detection method Resazurin; Absorption (OD600-OD570); plate type 384well; NBS; CORNING #3640.

Each structure is given as a SMILES string. Potency and affinity values are given separately.

Consider `COC(=O)CCCCCC[C@@H]1[C@@H](/C=N/NC(=O)c2ccncc2)[C@H](O)C[C@@H]1O`, for which the Inhibition with Klebsiella pneumoniae is 5.87%; in the assay with Candida albicans, 0.11%; with Cryptococcus neoformans, -95.51%.
Taken in the same sequence, the figures for `CC(C)(C)[Si](C)(C)OCC1C2C[C@H]3C1[C@@H]3/C2=N/NC(=O)c1ccncc1` (stereo not given in full) were 15.16%, -2% and -48.28%.
Taken in the same sequence, the figures for `O=C(NNC(c1ccccc1)(c1ccccc1)c1ccccc1)c1ccncc1` were 4.48%, 3.62% and -75.72%.
Taken in the same sequence, the figures for `O=C(NN=CC[C@H]1[C@H](CO)[C@@H](O)C[C@H]1O)c1ccncc1` were 13.38%, 0.85% and -70.97%.
As to `O=C(NNC(=O)[C@@H]1C[C@H](C(=O)O)[C@@H]2CC=C[C@@H]21)c1ccncc1`, the Inhibition in the assay on Klebsiella pneumoniae is 15.82%; in the assay on Candida albicans, 1.29%; in the assay with Cryptococcus neoformans, -37.2%.
Taken in the same sequence, the figures for `O=C(N/N=C1\C[C@@H]2[C@H](COC(c3ccccc3)(c3ccccc3)c3ccccc3)C[C@H](CO)[C@@H]2C1)c1ccncc1` were 2.31%, 12.2% and -65.69%.
Taken in the same sequence, the figures for `O=C1C[C@H]2[C@H](/C=N/NC(=O)c3ccncc3)[C@H](C[C@@H]2Cl)O1` were 20.57%, 3.46% and -80.73%.
Taken in the same sequence, the figures for `O=C(N/N=C/C[C@@H]1[C@@H](CO)[C@H](O)C[C@@H]1O)c1ccncc1` were 16.63%, 0.37% and -75.19%.
In the case of `O=C(N/N=C1/C2C[C@H]3C(C2CO)[C@H]13)c1ccncc1` (stereo not given in full), the figures for the Inhibition in the assay with Klebsiella pneumoniae, in the assay with Candida albicans and in the assay with Cryptococcus neoformans were 15.76%, 0.37% and -50.92%, respectively.
Taken in the same sequence, the figures for `O=C(N/N=C1\CC[C@@H]2[C@H]1[C@H](OC(=O)c1ccccc1)C[C@@H]2OC(=O)c1ccccc1)c1ccncc1` were 13.57%, 12.8% and -65.69%.

A word on the Inhibition: it is the change of the read-out against control, counted positive when it falls.
